The record followed here is PubChem BioAssay (Tox21).

Molecules are shown by their SMILES. Records with an inconclusive call do not appear. A number with no mark means an inactive call. The source made the active and inactive calls. Unless noted, calls follow the shape of the dose curve; as a rule, active = well fitted curve in the direction sought with a large enough effect in the repeat runs; inconclusive = weak or mixed curves; inactive = no such curve, though single readings can be large; an effect the other way counts as inactive or inconclusive.

Experiment [1] can be described thus: qHTS assay to identify aromatase inhibitors - cell viability counter screen (AID 743084).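 Also: cells stimulated with testosterone during compound exposure; nearly all actives have a fitted effect of over 55% in size.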
For experiment [2], the target named is Aryl hydrocarbon receptor (Homo sapiens) (UniProt P35869). The experiment in a line: qHTS assay to identify small molecule that activate the aryl hydrocarbon receptor (AhR) signaling pathway (AID 743085). Also: nearly all actives have a fitted effect of over 15% in size. Also: potency is read from the fitted curve at half-maximal effect.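 As to activation: HG2L7.5c1 human HepG2 liver cells with stably integrated DRE-driven firefly reporter; series mostly up to about 70 µM.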 Put shortly:
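24 h compound exposure, 37C, HepG2-derived HG2L7.5c1 cells with DRE-responsive luciferase. Readouts: fluorescence viability, then luminescence at room temperature after 30 min.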

Experiment [3] is described as follows: qHTS assay to identify small molecule that activate the aryl hydrocarbon receptor (AhR) signaling pathway - cell viability counter screen (AID 743086).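 Also: HepG2 liver cells carrying the AhR DRE luciferase reporter; series mostly up to about 70 µM; nearly all actives have a fitted effect of over 45% in size.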 The procedure, abridged:
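Cytotoxicity counter screen: CellTiter-Fluor signal (30 min, 37 C) in 4000 HepG2 cells/well carrying the DRE-luciferase reporter, following 24 h compound exposure at 37 C.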
On the technique in general: In qHTS, concentration-response curves come from the screen itself.

For experiment [4], the target named is Peroxisome proliferator-activated receptor gamma (Homo sapiens) (UniProt P37231). The experiment in a line: qHTS assay to identify small molecule agonists of the peroxisome proliferator-activated receptor gamma (PPARg) signaling pathway (AID 743094; active = well fitted activation curve with a large enough effect in the signal ratio in the repeat runs, not every such curve was filed as active; the % refers to the signal ratio). Put shortly: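 Quantitative HTS agonist mode: stable HEK293H line with UAS-beta-lactamase reporter under PPARg control, 17 h compound exposure at 37C, fluorescence after 1 h FRET substrate loading at room temperature.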
Peroxisome proliferator-activated receptor gamma (Homo sapiens), sequence (P37231 whole entry, looked up): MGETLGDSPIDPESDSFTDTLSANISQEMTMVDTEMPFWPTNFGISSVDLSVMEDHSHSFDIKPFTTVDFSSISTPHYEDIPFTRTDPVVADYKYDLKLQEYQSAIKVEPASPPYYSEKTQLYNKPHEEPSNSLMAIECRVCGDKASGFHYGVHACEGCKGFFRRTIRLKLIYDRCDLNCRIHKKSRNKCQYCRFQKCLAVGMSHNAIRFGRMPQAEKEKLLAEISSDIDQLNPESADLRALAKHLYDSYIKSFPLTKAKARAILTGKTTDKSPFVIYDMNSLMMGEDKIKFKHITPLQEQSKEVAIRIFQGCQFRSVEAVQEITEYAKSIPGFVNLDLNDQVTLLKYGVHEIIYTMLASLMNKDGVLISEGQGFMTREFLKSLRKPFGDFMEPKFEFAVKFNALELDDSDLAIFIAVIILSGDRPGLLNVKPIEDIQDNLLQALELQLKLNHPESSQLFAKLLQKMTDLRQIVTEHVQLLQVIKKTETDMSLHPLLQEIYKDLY

Experiment [5] can be described thus: qHTS assay to identify small molecule antagonists of the peroxisome proliferator-activated receptor gamma (PPARg) signaling pathway - cell viability counter screen (AID 743194). Also: nearly all actives have a fitted effect of over 55% in size. Put shortly:
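Viability was measured as CellTiter-Glo luminescence in GeneBLAzer PPARg UAS-bla HEK293H cells. These cells had been exposed 17 h at 37 C to compounds together with rosiglitazone at 50 nM final, with the beta-lactamase readout taken in the same wells.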

Experiment [6] can be described thus: qHTS assay for small molecule agonists of the antioxidant response element (ARE) signaling pathway (AID 743202; active = well fitted activation curve with a large enough effect in the signal ratio in the repeat runs, not every such curve was filed as active; the % refers to the signal ratio; also: potency is read from the fitted curve at half-maximal effect). Put shortly: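 Quantitative high-throughput format in HepG2 cells bearing an integrated ARE-beta-lactamase reporter. Compound exposure lasted 16 h at 37 C, and fluorescence was read 2 h after adding LiveBLAzer B/G substrate at room temperature.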
Experiment [7] is described as follows: qHTS assay for small molecule agonists of the antioxidant response element (ARE) signaling pathway - cell viability counter screen (AID 743203; calls by dose curve; also: nearly all actives have a fitted effect of over 55% in size). Put shortly: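 Seeded at 2,000 cells/well, ARE-bla HepG2 cells were incubated 5 hrs before compound addition. After 16 hrs of treatment at 37C with 5% CO2, CellTiter-Glo reagent was added and luminescence read 30 min later.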

Experiment [8] in a line: qHTS assay for small molecule activators of the heat shock response signaling pathway - cell viability counter screen (AID 743209). Also: nearly all actives have a fitted effect of over 50% in size. Put shortly: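 First, HSE-bla HeLa cells were seeded at 1500 cells/well and kept overnight at 37 C. Next, compounds were pinned in and incubated 5 h. After the FRET substrate step, CellTiter-Glo was added and luminescence read 30 min later.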

A short description of experiment [9]: qHTS assay for small molecule activators of the heat shock response signaling pathway (AID 743210; active = well fitted activation curve with a large enough effect in the signal ratio in the repeat runs, with a control signal flat, not every such curve was filed as active; the % refers to the signal ratio;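 also: HeLa cells with beta-lactamase reporter driven by heat shock elements; series mostly up to about 63 µM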). Put shortly:
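HeLa HSE-bla cells, overnight plating; cpd in DMSO 5 h, 37 C; LiveBLAzer B/G FRET substrate 2.5 h RT; fluorescence intensity read.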

Experiment [10] addresses Peroxisome proliferator-activated receptor gamma (Homo sapiens) (UniProt P37231). Kind of experiment: qHTS assay to identify small molecule antagonists of the peroxisome proliferator-activated receptor gamma (PPARg) signaling pathway (AID 743191; calls by dose curve; also: series mostly up to about 63 µM; nearly all actives have a fitted effect of over 30% in size). Put shortly: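 Beta-lactamase reporter under UAS control in HEK293H PPARg-bla cells; compound treatment 17 h at 37C. Read-out: fluorescence intensity after 1 h room-temperature incubation with LiveBLAzer B/G FRET substrate.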
% is scaled to controls: 0 for no effect and ±100 for the full control effect.

Aryl hydrocarbon receptor (Homo sapiens), sequence (P35869 whole entry, looked up): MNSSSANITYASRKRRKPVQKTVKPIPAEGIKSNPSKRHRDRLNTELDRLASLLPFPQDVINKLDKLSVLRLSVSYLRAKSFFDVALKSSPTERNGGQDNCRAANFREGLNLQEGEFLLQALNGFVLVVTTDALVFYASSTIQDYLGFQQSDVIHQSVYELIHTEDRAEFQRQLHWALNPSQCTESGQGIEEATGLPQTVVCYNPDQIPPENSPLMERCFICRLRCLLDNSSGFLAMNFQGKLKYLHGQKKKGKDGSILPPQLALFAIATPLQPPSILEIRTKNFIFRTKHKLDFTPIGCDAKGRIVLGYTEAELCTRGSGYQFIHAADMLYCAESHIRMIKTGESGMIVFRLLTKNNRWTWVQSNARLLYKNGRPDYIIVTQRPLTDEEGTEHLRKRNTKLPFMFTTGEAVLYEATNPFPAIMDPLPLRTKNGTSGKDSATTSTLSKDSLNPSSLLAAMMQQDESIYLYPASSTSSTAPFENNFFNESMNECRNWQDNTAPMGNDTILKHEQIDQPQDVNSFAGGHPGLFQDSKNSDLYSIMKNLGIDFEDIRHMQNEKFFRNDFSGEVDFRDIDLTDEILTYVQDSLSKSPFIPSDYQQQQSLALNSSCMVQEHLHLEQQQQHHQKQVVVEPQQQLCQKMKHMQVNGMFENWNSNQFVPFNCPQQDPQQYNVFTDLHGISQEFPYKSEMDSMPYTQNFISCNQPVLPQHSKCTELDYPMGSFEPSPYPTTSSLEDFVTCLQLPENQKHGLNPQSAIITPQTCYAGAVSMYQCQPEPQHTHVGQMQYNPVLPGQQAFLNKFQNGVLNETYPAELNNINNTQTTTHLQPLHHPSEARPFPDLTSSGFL

Consider `CC(=O)c1ccc2c(c1)CCCC2`, for which the Potency result in experiment [1], in experiment [2], in experiment [3] and in [6] was “inactive” in each case. Further, the call in experiment [4], in [5], in [7], in experiment [8] and in [9] was inactive.
As to `CN[C@@H]1[C@@H](O)[C@@H](O[C@@H]2[C@H](O)[C@H](O[C@H]3OC(CN)=CC[C@H]3N)[C@@H](N)C[C@H]2N)OCC1(C)O` (some centres not stated), the Potency entry in experiment [1], in experiment [2], in [3] and in experiment [6] was “inactive” throughout. Besides, the outcome in [4], in experiment [5], in experiment [7], in [8] and in experiment [9] was inactive.
Consider `O=c1[nH]c(=O)c2ccccc2o1`, for which the Potency entry in experiment [1], in [2], in [3], in experiment [10] and in experiment [6] was “inactive” each time. Also, the call in experiment [5], in experiment [7], in experiment [8] and in experiment [9] was inactive.
Turning to `CCCCCCCCCCCCC1CO1` (configuration not stated), the Potency result in experiment [1], in experiment [2], in experiment [3], in experiment [10] and in [6] was “inactive” in each case. Besides, the result in experiment [5], in [7], in experiment [8] and in [9] was inactive.
For `CCCOC(=O)CCCCC(=O)OCCC`, the Potency entry in experiment [1], in experiment [2], in [3] and in experiment [6] was “inactive” each time. For the same compound, the compound was called inactive in experiment [4], in experiment [5], in experiment [7] and in [9].
In the case of `C=C(C)[C@@H]1CC[C@@H](C)C[C@@H]1O`, the Potency entry in experiment [1], in experiment [2], in [3] and in experiment [6] was “inactive” each time. In addition, the outcome in [4], in experiment [5], in experiment [7] and in [9] was inactive.
Take `CN=C(NC#N)NCCSCc1csc(N=C(N)N)n1`: the Potency result in experiment [1], in [2], in experiment [3] and in [6] was “inactive” in each case. For the same compound, the call in [4], in experiment [5], in experiment [7], in [8] and in [9] was inactive.
`CCCCCCCCOC(C)=O`: the Potency entry in experiment [1], in experiment [2], in [3], in experiment [10] and in [6] was “inactive” in each case. Further, the outcome in [5] and in [7] was inactive.
Take `OC[C@@H](O)[C@H](O)[C@@H](O)[C@@H](O)CO`: the Potency entry in [1], in experiment [2], in experiment [3], in [10] and in experiment [6] was “inactive” each time. Moreover, the compound was classed as inactive in experiment [5], in [7] and in experiment [9].
On to `O=c1[nH]c(=O)c2[nH]c(=O)[nH]c2[nH]1`, for which the Potency result in experiment [1], in experiment [2] and in experiment [3] was “inactive” throughout. Further, the ratio activity, negative = inhibition in experiment [10] was -6.65% [at 13.2 µM]. In addition, the figures for the activity change, negative = cytotoxicity in experiment [5] and in [8] were -35.1% [at 13.2 µM] and -0.886% [at 13.2 µM], respectively. In addition, the activation in [6] is 2.83% [at 8.36 µM]; in experiment [9] it was -0.669% [at 13.2 µM]. For the same compound, the viability change, negative = cytotoxic in experiment [7] was 8.26% [at 8.36 µM].
With `CCCCC(CC)COC(=O)c1ccccc1` (configuration not stated), the Potency entry in [1], in [2], in experiment [3], in experiment [10] and in experiment [6] was “inactive” throughout. For the same compound, the result in experiment [5], in experiment [7], in experiment [8] and in [9] was inactive.
In the case of `CC1(N)CCC(C(C)(C)N)CC1` (configuration not stated), the Potency entry in [1], in experiment [2], in experiment [3] and in experiment [6] was “inactive” in each case. The compound was classed as inactive in [4], in [5], in experiment [7], in experiment [8] and in experiment [9].
Consider `Nc1cc(Cl)cc(S(=O)(=O)O)c1O`, for which the Potency entry in experiment [1], in experiment [2] and in experiment [3] was “inactive” throughout. In addition, the call in [4], in [5], in experiment [7], in [8] and in [9] was inactive.
Take `Cc1ccccc1OCC1CO1` (configuration not stated): the Potency entry in experiment [1], in experiment [2], in experiment [3], in [10] and in [6] was “inactive” throughout. Further, the call in [5], in experiment [7], in experiment [8] and in experiment [9] was inactive.
Consider `O=C1CC[C@H](C(=O)N2CCCCC2)N1`, for which the Potency result in experiment [1], in [2], in [3] and in [6] was “inactive” throughout. Also, the result in experiment [4], in experiment [5], in [7], in experiment [8] and in experiment [9] was inactive.
Consider `CCCCC(=O)N(C)C`, for which the Potency entry in [1], in [2], in [3] and in [6] was “inactive” each time. Moreover, the result in [4], in experiment [5], in experiment [7] and in experiment [9] was inactive.
For `Cc1ncc([N+](=O)[O-])n1CC(O)CCl` (configuration not stated), the Potency result in [1], in experiment [2], in experiment [3] and in [6] was “inactive” throughout. Moreover, the outcome in experiment [4], in experiment [5], in experiment [7] and in experiment [9] was inactive.
For `Cc1cc(O)c2c(c1)C(=O)c1cccc(O)c1C2=O`, the Potency result in [1] and in experiment [3] was “inactive” throughout. Further, the values for the Potency in experiment [2] and in experiment [6] were 26.7 µM (active) and 10.6 µM (active), respectively. In addition, the outcome in experiment [4], in [5], in experiment [7] and in experiment [9] was inactive.
Take `O=C1NC2NC(=O)NC2N1` (configuration not stated): the Potency entry in experiment [1], in [2], in experiment [3], in experiment [10] and in [6] was “inactive” throughout. Also, the outcome in [5] and in experiment [7] was inactive.
`CCOC(=O)C(C)(C)C`: the Potency result in experiment [1], in [2], in experiment [3] and in [6] was “inactive” in each case. For the same compound, the outcome in [4], in experiment [5], in experiment [7], in [8] and in [9] was inactive.
For the compound `C1=C\CC/C=C\CC/1`, the Potency result in experiment [1], in experiment [2], in experiment [3], in experiment [10] and in experiment [6] was “inactive” each time. Moreover, the compound was classed as inactive in experiment [5], in experiment [7] and in experiment [8].
Turning to `CCCCCCCC[Si](OCC)(OCC)OCC`, the Potency result in [1], in experiment [2], in experiment [3] and in [6] was “inactive” in each case. For the same compound, the compound was called inactive in experiment [4], in experiment [5], in experiment [7], in experiment [8] and in experiment [9].
Take `OCCCCCCCl`: the Potency result in experiment [1], in experiment [2], in experiment [3] and in experiment [6] was “inactive” throughout. The call in experiment [4], in [5], in [7], in experiment [8] and in experiment [9] was inactive.
Regarding `CCN1CN(CC)CN(CC)C1`, the Potency result in [1], in [2], in experiment [3], in experiment [10] and in experiment [6] was “inactive” in each case. The compound was classed as inactive in [5], in [7], in experiment [8] and in experiment [9].
Regarding `CCCCC(C)C(=O)O` (configuration not stated), the Potency entry in [1], in experiment [2], in experiment [3] and in experiment [6] was “inactive” in each case. For the same compound, the result in [4], in experiment [5], in experiment [7], in [8] and in experiment [9] was inactive.
With `FC(F)(F)c1ccc(Cl)cc1Cl`, the Potency result in experiment [1], in experiment [2], in experiment [3] and in [6] was “inactive” throughout. In addition, the compound was called inactive in experiment [4], in [5], in experiment [7], in [8] and in [9].
Consider `CC(=O)/C=C/c1ccco1`, for which the Potency entry in [1], in experiment [2], in experiment [3] and in experiment [6] was “inactive” throughout. The result in experiment [4], in experiment [5], in experiment [7], in experiment [8] and in experiment [9] was inactive.
Regarding `CC(C)CCCC(C)CC=O` (configuration not stated), the Potency result in experiment [1], in experiment [2], in experiment [3] and in experiment [6] was “inactive” each time. Further, the compound was called inactive in experiment [4], in [5], in [7], in experiment [8] and in [9].
Consider `O=S(=O)(O)SSS(=O)(=O)O`, for which the Potency result in experiment [1], in [2] and in experiment [3] was “inactive” throughout. Further, the compound was called inactive in experiment [4], in experiment [5], in experiment [7] and in experiment [8].
